Results filed as inconclusive are left out. Unmarked numbers belong to inactive results. Active and inactive are the calls of the source. Calls come from the whole dose curve; as a rule, active = well fitted cell-killing curve with a large enough effect in the repeat runs; inconclusive = weak or mixed curves, or effect the other way; inactive = no such curve, though single readings can be large or run the other way.
% is set by controls: 0 for no effect and ±100 for the full control effect.

A short description of this experiment: qHTS assay to identify small molecule antagonists of the progesterone receptor (PR) signaling pathway - cell viability counter screen (AID 1346798). Note: nearly all actives have a fitted effect of over 50% in size. The settings on record: PR-UAS-bla HEK293T viability, CellTiter-Glo luminescence, 16 h; series mostly up to 92.4 µM. The source says: National Center for Advancing Translational Sciences [NCATS]
NIH Chemical Genomics Center [NCGC]
U.S. Environmental Protection Agency [EPA]
National Institutes of Environmental Health Sciences [NIEHS]
National Toxicology Program [NTP]
U.S. Food and Drug Administration [FDA]
Progesterone receptor (PR), a nuclear hormone receptor, plays an important role in development, metabolic homeostasis and reproduction. It is activated by the steroid hormone progesterone. Endocrine disrupting chemicals (EDCs) and their interactions with steroid hormone receptors like PR causes disruption of normal endocrine function. To identify the compounds that inhibit PR signaling, a PR-UAS-bla GripTite cell line i.e. PR-UAS-bla HEK293T (Invitrogen, Carlsbad, CA, USA) containing a beta-lactamase reporter gene under the control of an UAS response element was used to screen Tox21 10K compound library. The cytotoxicity of the Tox21 compound library against the PR-bla cell line was tested in parallel by measuring the cell viability using CellTiter-Glo assay in the same wells.
Tox21 Assay Protocol Summary:
PR-UAS-bla HEK293T cells were dispensed at 3,000 cells/4 uL of assay medium containing 2% charcoal stripped FBS per well into black wall/clear-bottom 1536-well plates using a Multidrop Combi (ThermoFisher Scientific, Waltham, MA) dispenser. After the assay plates were incubated at a 37C and 5% CO2 for 4 hr, 23 nL of compounds dissolved in DMSO, positive controls or DMSO only was transferred to the assay plate by a Pintool station (Kalypsys, San Diego, CA), followed by addition of 1 uL of R5020 in assay medium using a Flying Reagent Dispenser (FRD, Aurora Discovery, San Diego, CA). The plates were incubated at 37C and 5% CO2 for 16 hr. Then 1 uL of LiveBLAzer B/G FRET substrate was added using a Flying Reagent Dispenser, the plates were incubated at room temperature for 2 hours, and fluorescence intensity was measured by an Envision plate reader (PerkinElmer, Shelton, CT). For cell viability readout that measures cytotoxicity, 4 uL/well of CellTiter-Glo reagent was added into the assay plates using a FRD. After 30 min incubation at room temperature, the luminescence intensity in the plates was measured using a ViewLux (PerkinElmer) plate reader.
For orientation: qHTS replaces the single test concentration by a dilution series.
Consider `CC(=O)/C=C/C=C1/C2CCC(C2)C1(C)C` (stereo not given), for which the molecule was called inactive.
As for `CC(CN1CC(=O)NC(=O)C1)N1CC(=O)NC(=O)C1` (stereo not given), the molecule was classed as inactive.
`CCC(C)(C)C`: the outcome was inactive.
Turning to `c1cc2ccc3ccc4ccc5cccc6c(c1)c2c3c4c56`, the activity change, negative = cytotoxicity was 2.42% [at 3.27 µM].
For the molecule `CC(O)CCCCn1c(=O)c2c(ncn2C)n(C)c1=O` (stereo not given), the result was inactive.
For `CCCC(=O)C(CC)Sc1ccoc1C` (stereo not given), the molecule was classed as inactive.
Same read-out and setting: as for `CC(C)CC(O)Cc1ccccc1` (stereo not given), the entry is “inactive”; as for `C=CCOC(=O)CCCCCCCC`, “inactive”.
As for `CCC(C)SSC(C)CC` (stereo not given), the call was inactive.
On to `COc1ccccc1N1CCN(CC(O)COc2cc(OC)c(OC)c(OC)c2)CC1` (stereo not given), for which the outcome was inactive.
In the case of `CCCCCCCCS(=O)(=O)O`, the molecule was called inactive.
For `CC1(C)CC(N)CC(C)(C)N1`, the molecule was called inactive.
Take `CNC(C)=O`: the result was inactive.
The same measure, in the same setting: then `O=C1CCCc2c(O)cccc21`, with “inactive”; and `O=C(OOC(=O)c1ccccc1)c1ccccc1`, with “inactive”; and `CC(C)(Sc1cc(C(C)(C)C)c(O)c(C(C)(C)C)c1)Sc1cc(C(C)(C)C)c(O)c(C(C)(C)C)c1`, with “inactive”.
On the same count and under the same terms, as for `COC(=O)c1ccccc1Cl`, the entry is “inactive”.
On to `CCCCC(CC)CCC(CC(C)C)OS(=O)(=O)O` (stereo not given), for which the call was inactive.
With `CC1=C(O)C(=O)CO1`, the molecule was called inactive.
For `CCOc1ccccc1OCCN[C@H](C)Cc1ccc(OC)c(S(N)(=O)=O)c1`, the result was inactive.
Still for that read-out and setting: as for `C=CC(=O)CC`, the entry is “inactive”; as for `CCCCCCCCCCCCCCBr`, “inactive”.
Turning to `NCC1CCC(C(=O)Oc2ccc(CCC(=O)O)cc2)CC1` (stereo not given), the molecule was classed as inactive.
As to `CCCCc1ccc(Cl)cc1`, the molecule was classed as inactive.
With `C/C=C(\C)C=O`, the molecule was called inactive.
With `CO/N=C(\C(=O)O)c1csc(NC(=O)CCl)n1`, the result was inactive.
For `Cc1cc(N)no1`, the molecule was classed as inactive.
Turning to `Cc1nc2ccc(Cl)cc2[nH]1`, the molecule was classed as inactive.
For `CCCCCCCCOCCC#N`, the molecule was classed as inactive.
For the molecule `CC(=O)SC[C@@H](C)C(=O)N1CCC[C@H]1C(=O)N[C@@H](Cc1ccccc1)C(=O)O`, the call was inactive.
Consider `CC(=O)c1ccc(O)c(C(N)=O)c1`, for which the result was inactive.
Still for that read-out and setting: then `Nc1cc(S(=O)(=O)O)ccc1O`, with “inactive”.
Regarding `COc1ccc(Cl)cc1C`, the molecule was classed as inactive.
Turning to `N[C@H]1C(O)O[C@H](CO)[C@@H](O)[C@@H]1O` (stereo not given in full), the outcome was inactive.
`CCCCCC(CC)OC(=O)CCCOc1ccc(Cl)cc1Cl` (stereo not given): the molecule was classed as inactive.
For `CC(C)OC(=O)C(C(=O)OC(C)C)=C1SC=CS1`, the molecule was called inactive.
Same read-out and setting: as for `COC(=O)c1cc(Cl)c(NC(C)=O)cc1OC`, the entry is “inactive”; as for `CCCC(=O)OC`, “inactive”; as for `Clc1ccc2c(c1)Nc1ccccc1S2`, “inactive”.
As for `CC(C)(C)C(=O)CC(=O)C(C)(C)C`, the outcome was inactive.
